Test results published in PubChem BioAssay AID1376 (SRMLSC, 2008).
The campaign covered roughly 220,000 compounds. About 530 (0.24%) were called active. What follows is part of a selection rich in actives, with near analogues and random picks from the rest. Entries with a potency or affinity are not part of this list. Values without a mark were called inactive. Cut-off read from the data, not from the text of the source: active = inhibition above about 13%; inconclusive = no clear call, values can overlap the other calls; inactive = below that.

These molecules were tested against Bifunctional protein GlmU (Mycobacterium tuberculosis (strain ATCC 25618 / H37Rv)) (UniProt P9WMN3) (assay: inhibition of mycobacterial GlmU enzyme – biochemical, glucosamine-1-phosphate acetyltransferase (AID 1376;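 note: 0% = complete reaction with vehicle and 100% = reaction without substrate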)). Conditions: M. tuberculosis GlmU acetyltransferase enzyme assay; active compounds read high;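 tested at 30 µM in the primary screen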.
Sequence of Bifunctional protein GlmU (Mycobacterium tuberculosis (strain ATCC 25618 / H37Rv)) (P9WMN3 whole entry, looked up): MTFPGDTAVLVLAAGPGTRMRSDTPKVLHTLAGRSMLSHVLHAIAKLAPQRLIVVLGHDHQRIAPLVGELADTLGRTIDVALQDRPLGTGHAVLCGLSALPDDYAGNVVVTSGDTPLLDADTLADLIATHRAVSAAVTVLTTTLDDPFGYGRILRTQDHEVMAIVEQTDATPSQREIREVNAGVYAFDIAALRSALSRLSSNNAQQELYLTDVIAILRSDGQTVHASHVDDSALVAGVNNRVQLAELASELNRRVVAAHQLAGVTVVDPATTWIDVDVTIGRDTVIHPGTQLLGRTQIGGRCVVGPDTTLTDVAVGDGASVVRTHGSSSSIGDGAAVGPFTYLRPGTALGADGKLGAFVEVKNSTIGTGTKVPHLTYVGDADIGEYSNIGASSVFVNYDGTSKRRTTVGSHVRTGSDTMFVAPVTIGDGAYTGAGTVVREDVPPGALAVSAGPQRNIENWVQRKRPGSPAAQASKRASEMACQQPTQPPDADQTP
`COc1ccc2nc3sc(C(=O)NCCN4CCc5ccccc5C4)cc3cc2c1` was tested, and the inhibition was 15% (active).
`Cc1cc(/C=C2\C(=O)NC(=O)N(c3ccc(F)cc3)C2=O)c(C)n1-c1cccc(C(=O)O)c1` showed an inhibition of 2.99%.
Molecule `CC(=O)Nc1ccc(NC(=O)CCCSc2nc3ccccc3[nH]2)cc1` has an inhibition of -7.79%.
Molecule `Cc1cccc(N2C(=O)C(O)=C(C(=O)c3cccs3)C2c2ccc(Cl)cc2)n1` (stereo unspecified) has an inhibition of 3.09%.
With `C=CCNC(=O)NS(=O)(=O)c1ccc(C)cc1` the inhibition was 1.33%.
With `Cc1ccc2nc(C)cc(N/N=C/c3cccnc3)c2c1` the inhibition was -6%.
Molecule `O=C1/C(=C/c2ccco2)SC(=S)N1C1CCS(=O)(=O)C1` (stereo unspecified) has an inhibition of 5.66%.
`Cc1occc1-c1n[nH]c(=S)n1-c1ccccc1` was tested, and the inhibition was 12.8% (active).
With `O=[N+]([O-])c1ccc(Oc2ccc(S(=O)(=O)N3CCCCC3)cc2)cc1` the inhibition was -0.28%.
With `CN(Cc1ccncc1)C1CC(=O)N(c2ccc(F)cc2)C1=O` (stereo unspecified) the inhibition was 5.02%.
Work on `CCOc1cc(C2C(C(=O)OC)=C(C)N=C3SC(C)C(=O)N32)ccc1OC(C)=O` (stereo unspecified) yielded an inhibition of -1.96%.
`CN(c1ccccc1)S(=O)(=O)c1ccc(NC(=S)NC(=O)c2ccccc2)cc1` showed an inhibition of 0.7%.
With `Cn1c(=O)n(C)c2cc(NC(=O)c3ccccc3[N+](=O)[O-])c(Br)cc21` the inhibition was -4.22%.
`CCOc1ccc(S(=O)(=O)N2CCN(C(=S)NC3CC3)CC2)cc1` gave an inhibition of 4.79%.
Work on `COc1ccc(/C=C/C(=O)Nc2nnc(C(C)C)s2)cc1OC` yielded an inhibition of 4.06%.
In the case of `Cc1ccc(-n2cccc2/C=C2/NC(=O)N(CC(=O)Nc3cccc(C)c3)C2=O)cc1`, the inhibition is reported as 10.8%.
`S=c1[nH]nc(COc2ccc(Cl)cc2)o1` was tested, and the inhibition was 13.3% (active).
In the case of `COCCn1nnnc1C(C(C)C)N(Cc1cccnc1)Cc1cc2cc(OC)ccc2[nH]c1=O` (stereo unspecified), the inhibition is reported as 0.94%.
With `CC(NC(=O)c1ccco1)C1COc2ccccc2O1` (stereo unspecified) the inhibition was 1.62%.
Molecule `CC(=O)c1ccc(NC(=S)NC(=O)c2c(Cl)c(C)nn2C)cc1` has an inhibition of 5.85%.
`CC(Sc1nnc2ccccn12)C(=O)Nc1ccc(Cl)cn1` (stereo unspecified) showed an inhibition of 8.91%.
With `C#CC[N+]1(CC#Cc2ccccc2)CCOCC1` the inhibition was -6.07%.
`O=c1cc(O)c2ccc(O)cc2o1` was tested, and the inhibition was 4.26%.
With `C=C(C)CNC(=S)N/N=C/c1ccc([N+](=O)[O-])cc1` the inhibition was 3.43%.
With `COc1ccc(CCn2c3c(c(=O)[nH]c2=O)C(NC(=O)c2cccs2)(C(F)(F)F)C(=O)N3)cc1OC` (stereo unspecified) the inhibition was 13.3% (active).
`O=S(=O)(c1ccc(OCC(O)CN2CCN(c3ccc(F)cc3)CC2)cc1)N1CCOCC1` (stereo unspecified) was tested, and the inhibition was 3.7%.
`Cc1ccc(C(C)C)c(OCC(=O)c2c(O)c3ccccc3oc2=O)c1` was tested, and the inhibition was 4.14%.
For `COc1ccc(Nc2cccc(Cl)c2)c(C(=O)O)c1`, the inhibition was 13.1% (active).
With `Cc1n[nH]c(=O)nc1N/N=C/c1ccc(O)c([N+](=O)[O-])c1` the inhibition was 5.79%.
`O=c1cc(Cl)[nH]c(=O)n1CCNc1ncc(C(F)(F)F)cc1Cl` gave an inhibition of -0.65%.
In the case of `COc1cc(/C=N/N=C2/C(=O)Nc3ccccc32)ccc1O`, the inhibition is reported as 1.01%.
Work on `CC[n+]1c(/C=C/c2ccc(N(C)C)cc2)ccc2ccccc21` yielded an inhibition of 2.12%.
`CC(=O)Nc1ccc(Nc2nc(C)c([N+](=O)[O-])c(Nc3ccc(NC(C)=O)cc3)n2)cc1` showed an inhibition of -3.57%.
For `Cc1nn(-c2cccc(C(F)(F)F)c2)c(Cl)c1/C=N/Nc1cccc(C(=O)O)c1`, the inhibition was -2.39%.
`CC1(C)CC(=O)C2=C(C1)NC(=O)C21C(C(=O)OC(C)(C)C)=C(N)Oc2ccc(Br)cc21` (stereo unspecified) showed an inhibition of 4.2%.
`Cc1ccc(S(=O)(=O)N2CCN(c3ccccn3)CC2)cc1` gave an inhibition of 3.12%.
`CCOC(=O)C1=C(C)N(C)C(=O)NC1c1c(C)nn(-c2ccccc2)c1C` (stereo unspecified) was tested, and the inhibition was -0.97%.
With `CC(=O)N1CCC(Nc2ccc(C)cc2)CC1` the inhibition was 14% (active).
`COc1cccc(OCC(Cn2cnc3ccccc32)OC(C)=O)c1` (stereo unspecified) showed an inhibition of -0.44%.
In the case of `COc1cc(C(Nc2ccc(S(=O)(=O)NCC3CCCO3)cc2)C(=O)NC(C)(C)C)cc(OC)c1OC` (stereo unspecified), the inhibition is reported as 13.6% (active).
`CN(C)/C=C/C(=O)C(Cl)(Cl)Cl` gave an inhibition of -0.97%.
`Cc1ccc(C(OCCN(C)C)c2cccc(C(F)(F)F)c2)cc1` (stereo unspecified) gave an inhibition of 2%.
`O=C1CCN(S(=O)(=O)c2ccccc2)CCN1CCOCc1ccc(F)cc1` gave an inhibition of -0.16%.
`O=c1[nH]c(=S)[nH]c(O)c1C(c1ccccn1)c1c(O)[nH]c(=S)[nH]c1=O` gave an inhibition of 9.35%.
With `COc1ccc(/C=N/NC(=O)c2ccc(Cl)c(S(N)(=O)=O)c2)cc1OCC(N)=O` the inhibition was 2.57%.
`COC(=O)C1C(c2ccccc2)C=CC(c2ccccc2)C1C(=O)O` (stereo unspecified) gave an inhibition of 2.66%.
`CCN1CCN(c2cc(C)c3cc(NC(=O)c4ccccc4F)ccc3n2)CC1` gave an inhibition of -4.15%.
Work on `Cc1cccc2cc(/C=N/NC(=O)[C@H]3C[C@@H]3c3ccccc3)c(Cl)nc12` yielded an inhibition of -1.46%.
`COc1ccc(-c2nnc(SCC(=O)NCc3ccco3)n2C)cc1` showed an inhibition of 3.67%.
`NS(=O)(=O)c1ccc(NC(=O)CSc2nc3ccccc3[nH]2)cc1` was tested, and the inhibition was 13.4% (active).
Work on `CC12CCC(C(=O)NCc3ccccc3Cl)(OC1=O)C2(C)C` (stereo unspecified) yielded an inhibition of 0.28%.
In the case of `CNc1nc(C)nc(-n2nc(C)cc2C)n1`, the inhibition is reported as 13.6% (active).
For `Cc1ccc(-n2nc3c(c2NC(=O)CCC2CCCCC2)CS(=O)C3)cc1` (stereo unspecified), the inhibition was 4.09%.
`CCn1c2ccccc2c2cc(NC(=O)CSc3nnc(-c4ccc(OC)cc4)n3N)ccc21` showed an inhibition of 1.4%.
In the case of `Oc1ccccc1/C=N/NC1=NCCCCC1`, the inhibition is reported as -2.12%.
For `O=c1oc2ccccc2c(Nc2ccc(O)cc2)c1[N+](=O)[O-]`, the inhibition was 13.3% (active).
In the case of `COc1cc2c(cc1OC)C(c1ccccc1O)N(C1CC(=O)N(c3ccccc3)C1=O)CC2` (stereo unspecified), the inhibition is reported as 2.68%.
In the case of `CCN(CC)S(=O)(=O)c1ccc(OC)c(NC(=O)c2ccc([N+](=O)[O-])cc2)c1`, the inhibition is reported as -2.82%.
For `CSc1nnc([C@@H]2CCCN2C(=O)OC(C)(C)C)o1`, the inhibition was 6.66%.
With `COc1ccc(-c2c(-c3ccc(OCC(=O)NN)cc3O)n[nH]c2C)cc1` the inhibition was 4.13%.
In the case of `O=C(CSc1nc2ccccc2o1)N1CCN(S(=O)(=O)c2ccc3ccccc3c2)CC1`, the inhibition is reported as -1.93%.
